Measurements as given in ChEMBL document CHEMBL4513216, “Probing the Open Global Health Chemical Diversity Library for Multistage-Active Starting Points for Next-Generation Antimalarials” (ACS Infect Dis, 2020).
Among all 69,000 compounds or so, about 8,600 (12%) showed an effect of 50% or more. This excerpt belongs to a sample that is enriched for strong results.

Each molecule was assayed on Plasmodium berghei (assay: Screen against P. berghei liver stage (PbLuc), transformed with Luciferase, at 10uM). Conditions: tested at 10 uM.
Type: functional, HepG2
`O=C(C1CCOCC1)N1CCO[C@@H]2[C@@H](OCc3ccncc3)CC[C@@H]21` gave an INHIBITION of 23.6%.
With `Fc1cccc(N2CCCC3(CN(Cc4ccccn4)CCO3)C2)c1` (stereo not given) the INHIBITION was -9.42%.
`Cc1nc(C(=O)N2CCOC(c3nc(C(C)C)n[nH]3)C2)c[nH]1` (stereo not given) was tested, and the INHIBITION was -16%.
Work on `CCC(O)CN1CCN(C(=O)C2(c3ccc(C)c(OC)c3)CC2)CC1` (stereo not given) yielded an INHIBITION of -6.34%.
Molecule `CN(Cc1ccccc1)CC1(O)CCCN(CC(C)(C)C)C1=O` (stereo not given) has an INHIBITION of 51.8%.
`CCC(C)c1ccc(NC(=O)C2CCN(C(=O)N(C)C)CC2)cc1` (stereo not given) gave an INHIBITION of 76.9%.
`Cc1cnc(N2C[C@@H]3[C@@H](C2)OCC(=O)N3CCN(C)C)nc1` was tested, and the INHIBITION was 73.3%.
`CCn1cnnc1C1CCN(C(=O)c2ccc3cc[nH]c3c2)CC1` gave an INHIBITION of 30.8%.
`CN1CCN(C(CNC(=O)CCn2cccn2)c2cccs2)CC1` (stereo not given) was tested, and the INHIBITION was 31.2%.
`N[C@@H]1c2ccccc2C2(CCN(C(=O)c3ccccc3O)CC2)[C@H]1O` showed an INHIBITION of -5.395%.
For `CCc1cc(=O)[nH]c(-c2ccc(NCCC(C)O)nc2)n1` (stereo not given), the INHIBITION was 36.9%.
`CC(Nc1cccc(CN2CCOC2=O)c1)C(=O)NC(=O)NC(C)(C)C` (stereo not given) showed an INHIBITION of 3.75%.
In the case of `CCc1nc(NCCc2c(C)nn(CC)c2C)c2cnn(C)c2n1`, the INHIBITION is reported as 65.7%.
Molecule `CC1(C(N)=O)CN(CC2CCC2)CCO1` (stereo not given) has an INHIBITION of -1.75%.
With `CC1CCC(NC(=O)CNC2(c3ccc(F)cc3)CCOCC2)CC1` (stereo not given) the INHIBITION was 12.8%.
`O=C(Cn1cc(-c2ccccc2)cn1)NC(C1CC1)C1CC1` showed an INHIBITION of 34.7%.
`CCCN(CC)C(=O)c1ncn2c1CN(C)S(=O)(=O)c1ccccc1-2` showed an INHIBITION of -49.7%.
For `CC(C)(C)CC(=O)Nc1ccccc1SCC(N)=O`, the INHIBITION was -53.6%.
Molecule `COc1ccc2c(c1)C1(CCN(Cc3cnn(C)c3)CC1)N(C)CC2` has an INHIBITION of -72%.
`O=C1CC[C@H]2CN(Cc3cccnc3)CC[C@H]2N1CCc1c[nH]cn1` gave an INHIBITION of 23.9%.
`O=S(=O)(NC1=NCN(CCc2ccccc2)CN1)c1ccc(F)cc1` showed an INHIBITION of -4.52%.
`CCOc1cc(C=Cc2ncc(C(=O)NC)s2)ccc1OC` showed an INHIBITION of 72.2%.
`CC(C)c1nc(CN(C)C(=O)CNS(=O)(=O)c2cccs2)cs1` was tested, and the INHIBITION was 26.6%.
With `CCOCC1CN(C(=O)c2ccnnc2)Cc2cnn(CC)c21` (stereo not given) the INHIBITION was 5.44%.
For `Cc1cc2n(n1)CC(CNCc1cnn(-c3ccccc3)c1)CN2` (stereo not given), the INHIBITION was 15.5%.
Work on `Cc1nn(C)cc1-c1cc(C(F)(F)F)nc(NC2CCCCC2)n1` yielded an INHIBITION of 58.9%.
Molecule `CNC(=O)CN1CCC(OCC2CCCO2)CC1` (stereo not given) has an INHIBITION of 32.9%.
`CC1CN(c2ccc(NC(=O)Cn3cccn3)cc2)CCO1` (stereo not given) showed an INHIBITION of 16.5%.
`Cc1nc(NCc2scnc2-c2ccccc2)cc(C2CCNCC2)n1` gave an INHIBITION of 24.3%.
`OCCNc1nccc(-c2c[nH]nc2-c2ccncc2)n1` was tested, and the INHIBITION was 41.2%.
Molecule `CCNC(=O)c1cnc(Sc2nccn2C)c(Cl)c1` has an INHIBITION of 62.8%.
`O=C(O)c1ccnc(SCC(F)(F)F)c1` gave an INHIBITION of 57%.
`CC(C)c1cc(CN2CCC(N)CC2)on1` showed an INHIBITION of 41.2%.
`Cc1nc(C)n(CCNC(=O)C(C)n2ccnc2C(C)C)n1` (stereo not given) gave an INHIBITION of -23.7%.
`COc1ccc(CNC(C)c2ccc(Cl)c(Cl)c2)c(OC)c1OC` (stereo not given) was tested, and the INHIBITION was 70.5%.
With `CCS(=O)(=O)N1CC(=O)N(CCOc2ccccc2)CC(O)C1` (stereo not given) the INHIBITION was -10.3%.
In the case of `N#Cc1ccc(C(=O)N2CCC3(CC2)CC3)cc1`, the INHIBITION is reported as 40.8%.
With `O=C(Cc1ccsc1)N1C[C@@H]2CN(Cc3ccoc3)CCO[C@@H]2C1` the INHIBITION was 16.5%.
`Cc1ccc(C(=O)N2CCc3nc4c(C)csc4c(=O)n3CC2)cn1` showed an INHIBITION of 57.5%.
With `N#CC(Sc1nnnn1C1CCOCC1)C1CCCCC1` (stereo not given) the INHIBITION was -58.6%.
Work on `Fc1ccc(CN2Cc3nccn3CC(CN3CCOCC3)C2)cc1` (stereo not given) yielded an INHIBITION of 32.2%.
`O=C(c1ccncc1)N1C[C@H]2CC[C@@H](C1)N(C(=O)N1CCOCC1)C2` gave an INHIBITION of -20.6%.
`CCO[C@@H]1CCN(C(=O)c2ccc[nH]2)[C@@H]1Cc1cnn(C)c1` was tested, and the INHIBITION was 29%.
For `CSc1cc2c(cc1NC(=O)NCc1ccncc1)OCCO2`, the INHIBITION was 8.4%.
In the case of `CNCc1cc(F)ccc1Oc1ccc(F)cc1F`, the INHIBITION is reported as -13.7%.
Work on `Clc1cccc(C(NCc2ncc[nH]2)c2ccccn2)c1` (stereo not given) yielded an INHIBITION of 83.2%.
`Cc1ccc([C@]2(O)CC[C@H]3CN(Cc4cc(C)c(O)c(C)c4)C[C@H]32)nc1` gave an INHIBITION of 45.5%.
`Cc1cnc(C2CCCN(C(=O)c3c[nH]c(=O)[nH]c3=O)C2)s1` (stereo not given) showed an INHIBITION of 38.2%.
For `O=C1COC2(CCN(c3ccccn3)CC2)CN1Cc1ccccn1`, the INHIBITION was 16.6%.
For `Cc1cc(C)cc(CN2CCC3(CC2)CC(Nc2ncccn2)CO3)c1` (stereo not given), the INHIBITION was 50.7%.
In the case of `Cc1ccc(-n2c(SCC(=O)O)nnc2-c2ccccc2)cc1`, the INHIBITION is reported as -12.9%.
`Cc1ccc(SCC2CNc3nc4ccccc4c(=O)n32)c(C)c1` (stereo not given) showed an INHIBITION of 49.9%.
`CCC(C)(C)C(=O)N1C[C@@H]2C[C@@H](c3nnc(C)[nH]3)O[C@@H]2C1` showed an INHIBITION of 30.5%.
Molecule `CC(=O)NCCn1ccnc1-c1cccc(C(C)N(C)C)c1` (stereo not given) has an INHIBITION of 30.3%.
Molecule `O=C(COC1CCCC1)Nc1ncn(CC(=O)N2CCCCCC2)n1` has an INHIBITION of 8.75%.
`CN1CCCN(c2nc(C3CC3)ns2)CC1` showed an INHIBITION of -31.5%.
For `Cc1cnn(CCNCC(O)c2ccc(F)c(F)c2)c1` (stereo not given), the INHIBITION was 7.21%.
With `Cc1cnn(C2CCCN(C(=O)c3cc(-c4ccccc4C)n[nH]3)C2)c1` (stereo not given) the INHIBITION was 32%.
`COc1cccc(C(=O)N2CCCC(C(=O)CCc3ccccc3)C2)c1` (stereo not given) showed an INHIBITION of 65%.
For `CN(Cc1ncnn1C)c1ccnc(Cc2ccccc2)n1`, the INHIBITION was -7.16%.
Work on `CC1c2ncc(CNC(=O)C3CC3)n2CCN1Cc1ccncc1` (stereo not given) yielded an INHIBITION of 6.55%.
Work on `O[C@@H]1CN(Cc2cc(Cl)cc3cccnc23)C[C@@H]1O` yielded an INHIBITION of 51.3%.
`CC(NCC(N)=O)c1c(F)cccc1Cl` (stereo not given) gave an INHIBITION of 67.1%.
`O=C1CC2(CCCCN2CC2CC2)CN1c1ccccc1` (stereo not given) gave an INHIBITION of -31.4%.
Molecule `CS(=O)(=O)N1CCC(NC(=O)COc2ccc(Cl)c(Cl)c2)CC1` has an INHIBITION of 27.4%.
For `CN1CCO[C@@H]2CN(C(=O)Cc3cccs3)CC[C@@H]2C1`, the INHIBITION was 26.7%.
`COc1ccc(OC)c(C(O)CNC(=O)Nc2ccc(F)cc2F)c1` (stereo not given) gave an INHIBITION of -27%.
Work on `O=C1[C@H]2CN(Cc3ccccc3)C[C@H]2CN1CCN1CCCC1` yielded an INHIBITION of -55.3%.
`c1cnc(N2C[C@@H]3COC[C@]3(COCC3CCCC3)C2)nc1` gave an INHIBITION of 15.4%.
`CN(C)c1ncccc1N(C)C(=O)Cn1cc(-c2ccccc2)nn1` showed an INHIBITION of -0.85%.
`O=c1[nH]c(-c2ccccn2)nc2c1CCN(Cc1cccc(O)c1)C2` was tested, and the INHIBITION was 11.1%.
Work on `O=C(c1ccc2c(c1)OCCCO2)N1CCCC(n2cccn2)C1` (stereo not given) yielded an INHIBITION of 7.12%.
In the case of `Cn1cc(CNC2CCc3c(ccc(=O)n3Cc3ccncc3)C2)cn1` (stereo not given), the INHIBITION is reported as 42.1%.
In the case of `CC[C@@H]1N(Cc2ccc(F)cc2)CCC[C@]12CCC(=O)N2CCOC`, the INHIBITION is reported as -69.5%.
Work on `Cc1cnn(CC2CCCN2Cc2noc(-c3ccccc3)n2)c1` (stereo not given) yielded an INHIBITION of 23.5%.
In the case of `CC(C)CN1CCCn2nc(CNC(=O)CCN)cc2C1`, the INHIBITION is reported as 16.6%.
Work on `CCNC(=O)[C@@H]1CCCN1C(=O)c1cccc(CCC(C)(C)O)c1` yielded an INHIBITION of -26.8%.
Work on `Cc1nn(C)cc1CN1CCCC1c1cccc(Nc2nccs2)n1` (stereo not given) yielded an INHIBITION of 23.25%.
For `CCC(=O)N1CCC2(CC1)CC(CC(N)=O)c1ccc(F)cc12` (stereo not given), the INHIBITION was -26.5%.
For `Cc1ncc(CNc2cnccc2CO)s1`, the INHIBITION was -37.7%.
For `Cc1nccn1C1CCCN(C(=O)c2cnc[nH]2)C1` (stereo not given), the INHIBITION was -9.37%.
For `CCC(CC)N1CCC(c2[nH]ncc2S(C)(=O)=O)C1` (stereo not given), the INHIBITION was -3.94%.
In the case of `CCCC(NC(=O)c1cc(C)c(F)cc1F)c1nnn[nH]1` (stereo not given), the INHIBITION is reported as 58.5%.
`COCC(=O)N1CCC(c2cc(C(F)(F)F)c3c(C)noc3n2)CC1` showed an INHIBITION of 9.93%.
`Cc1cc(C(=O)N(CC(F)(F)F)C2CCOCC2)c(C)o1` gave an INHIBITION of 15%.
`O=C1CC2(CCN(Cc3ccccn3)C2)CN1c1cncnc1` (stereo not given) showed an INHIBITION of -3.41%.
In the case of `Cc1cc(C)c(S(N)(=O)=O)cc1C(=O)NCC1Cc2ccccc2O1` (stereo not given), the INHIBITION is reported as -9.82%.
`CCN(Cc1cccc(C(=O)Nc2cn(C)nn2)c1)[C@H]1COC[C@@H]1O` was tested, and the INHIBITION was 35.7%.
With `Cc1nsc(N2CCN(CC(=O)NCc3ccc(F)cc3)CC2)n1` the INHIBITION was 40.9%.
With `COCCN(Cc1ccc(C)cc1)Cc1c[nH]cn1` the INHIBITION was 63.8%.
`CCN(C)c1ncnc2c1CCN(C(=O)NCc1cccnc1)CC2` showed an INHIBITION of -75.9%.
Molecule `Cc1cc(CNc2ccccc2N2CCCCC2)no1` has an INHIBITION of 28.6%.
`CCCN(CCC)S(=O)(=O)c1cc(NC(C)=O)ccc1C` gave an INHIBITION of 71.2%.
`COc1cccc(CN2CCCCC2c2n[nH]cc2-c2cc(C)no2)c1` (stereo not given) gave an INHIBITION of 25.8%.
Work on `CCCN1CCN(C(=O)c2cccnc2)CC1` yielded an INHIBITION of 64.7%.
For `CN(CCO)c1ncc(-c2ccc(NC(=O)[C@@H]3CCCCN3)cc2)cn1`, the INHIBITION was -4.82%.
`CCN1CCC2(CCN(Cc3ccc(OC)cc3)CC2)C1=O` gave an INHIBITION of 38.3%.
`Cc1ccccc1C(=O)N1C[C@@H]2COC[C@]2(COCc2cccnc2)C1` gave an INHIBITION of 1.9%.
`CO[C@@H]1CN(c2ccccc2)S(=O)(=O)[C@@]12CCN(S(C)(=O)=O)C2` gave an INHIBITION of 39.6%.
Molecule `CN(C)c1cc(C2CCCN(S(=O)(=O)C3CCCC3)C2)ccn1` (stereo not given) has an INHIBITION of 54.4%.
Molecule `O=C(CC1CC1)N1CC[C@H]2OCC[C@@]2(COc2ncccc2F)C1` has an INHIBITION of -31.3%.
`Cc1cncc(NC(=O)c2ccc(CN3CC[C@H](O)C3)cc2)c1` showed an INHIBITION of 87.5%.
`Cc1nc(CNC(=O)N(Cc2ccccc2)CC(C)(C)O)oc1C` showed an INHIBITION of 28.6%.
With `Cc1cnc(CN(Cc2ccccc2)CC(O)c2cccs2)cn1` (stereo not given) the INHIBITION was -34.7%.
`Cc1nn(C)c(Cl)c1C1CCCN1CC(=O)NC1CCCCC1` (stereo not given) gave an INHIBITION of 14.7%.
For `Cc1cccc(C(C)(C)NC(=O)CS(=O)(=O)CC(C)C)c1`, the INHIBITION was 64.5%.
With `Nc1cc(-c2ccc(C(=O)O)cc2O)c2cc[nH]c2n1` the INHIBITION was 2.91%.
With `Cc1ccc(NC2CCN(C(=O)CCc3cscn3)CC2)nn1` the INHIBITION was 7.12%.
With `COCCCC(=O)Nc1cccnc1N1CCCCC1` the INHIBITION was 35.1%.
With `Cc1noc(C)c1C(=O)NCC(c1cccc(F)c1)N(C)C` (stereo not given) the INHIBITION was -20.19%.
